Assay [1] can be described thus: BSK_4H_SRB: Viability Assessment in the BioMAP Diversity Plus: 4H Assay (AID 2283027).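 Also: cells exposed to compound for 24 h before staining.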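 As to AC50: curves fitted both ways versus DMSO so AC50 may be loss or gain.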 As to conditions: primary human endothelial cells (HUVEC). The procedure, abridged:
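HUVEC, 24 h post-dose; 10% TCA fix, 0.1% SRB stain, A560 nm. Total protein = overt cytotoxicity, parallel to biomarker read. Bidirectional fit vs DMSO baseline.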

Assay [2] is described as follows: BSK_BE3C_SRB: Viability Assessment in the BioMAP Diversity Plus: BE3C Assay (AID 2283028).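 As to AC50: fitted both ways so AC50 may mark signal gain or loss versus DMSO.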 As to conditions: primary human bronchial epithelial cells. The method in brief:
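Primary human bronchial epithelium; chemical dosing, 24 h; 10% TCA fix, 0.1% SRB stain, A560; bidirectional fit vs DMSO baseline.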

Read-out in assay [3]: Urokinase-type plasminogen activator receptor (uPAR), PLAUR (gene 5329)
The assay is described as follows: BSK_4H_uPAR: BioMAP Diversity Plus: 4H Assay for Urokinase-type plasminogen activator receptor (uPAR) Biomarker Activity (AID 2283030). The conditions noted are these: primary human endothelial cells (HUVEC); actives raise or lower the signal. The procedure, abridged: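 HUVEC, 24 h post-dose; uPAR by ELISA; bidirectional fit vs DMSO baseline.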

Read-out in assay [4]: Human Leukocyte Antigen - DR isotype (HLADR), HLA-DRA (gene 3122)
The assay is described as follows: BSK_BE3C_HLADR: BioMAP Diversity Plus: BE3C Assay for Human Leukocyte Antigen - DR isotype (HLADR) Biomarker Activity (AID 2283032). The conditions noted are these: primary human bronchial epithelial cells; actives raise or lower the signal. The procedure, abridged:
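Chemicals are dosed onto BE3C bronchial epithelial cultures of human origin and left 24 h. HLA-DR is then measured by ELISA, and the endpoint is fitted in both directions using DMSO as the activity baseline.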

Read-out in assay [5]: Vascular cell adhesion molecule 1 (VCAM1), VCAM1 (gene 7412)
Put plainly: BSK_4H_VCAM1: BioMAP Diversity Plus: 4H Assay for Vascular cell adhesion molecule 1 (VCAM1) Biomarker Activity (AID 2283033).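 As to outcome: cell-surface VCAM-1 protein measured by ELISA.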 The conditions noted are these: primary human endothelial cells (HUVEC); actives raise or lower the signal. The method in brief: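 Chemicals are added to primary human umbilical vein endothelial cells. After 24 h, VCAM-1 levels are measured by ELISA. Values come from bidirectional fitting referenced to DMSO.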

Read-out in assay [6]: Interferon-gamma inducible Protein 10 (IP10), CXCL10 (gene 3627)
Put plainly: BSK_BE3C_IP10: BioMAP Diversity Plus: BE3C Assay for Interferon-gamma inducible Protein 10 (IP10) Biomarker Activity (AID 2283034). As to conditions: primary human bronchial epithelial cells; actives raise or lower the signal. The method in brief: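 IP-10 quantified by ELISA serves as the endpoint. Cells: primary human bronchial epithelium, read 24 h after compound addition. Activity is derived by bidirectional fitting with DMSO as negative control.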

Read-out in assay [7]: Monokine induced gamma interferon (MIG), CXCL9 (gene 4283)
Put plainly: BSK_BE3C_MIG: BioMAP Diversity Plus: BE3C Assay for Monokine induced gamma interferon (MIG) Biomarker Activity (AID 2283035). The conditions noted are these: primary human bronchial epithelial cells; actives raise or lower the signal. The procedure, abridged: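 Dose cells (human primary bronchial epithelial), incubate 24 h, quantify MIG by ELISA, then fit concentration–response in both directions relative to DMSO control.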

Read-out in assay [8]: Transforming growth factor beta 1 (TGFb1), TGFB1 (gene 7040)
Put plainly: BSK_BE3C_TGFb1: BioMAP Diversity Plus: BE3C Assay for Transforming growth factor beta 1 (TGFb1) Biomarker Activity (AID 2283036;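 as to outcome: TGF-b1 protein level measured by ELISA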). The conditions noted are these: primary human bronchial epithelial cells; actives raise or lower the signal. The procedure, abridged:
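Bronchial epithelial primary cells are treated with test chemical, then TGF-b1 is quantified by ELISA after 24 hours. Values derive from bidirectional fitting against DMSO, with cytotoxicity checked by SRB staining in parallel cultures.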

Read-out in assay [9]: Plasminogen activator inhibitor-1 (PAI1), SERPINE1 (gene 5054)
The assay is described as follows: BSK_BE3C_PAI1: BioMAP Diversity Plus: BE3C Assay for Plasminogen activator inhibitor-1 (PAI1) Biomarker Activity (AID 2283037). As to conditions: primary human bronchial epithelial cells; actives raise or lower the signal. The method in brief:
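Values derive from bidirectional fitting against DMSO baseline of PAI-1 levels, measured by ELISA in human bronchial epithelial cells 24 h after compound addition.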

Read-out in assay [10]: urokinase plasminogen activator (uPA), PLAU (gene 5328)
Put plainly: BSK_BE3C_uPA: BioMAP Diversity Plus: BE3C Assay for urokinase plasminogen activator (uPA) Biomarker Activity (AID 2283038).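 As to outcome: uPA protein level quantified by ELISA in cell cultures; uPA read one day after compound addition.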 As to conditions: primary human bronchial epithelial cells; actives raise or lower the signal. The procedure, abridged: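 ELISA read-out of uPA in human lung primary bronchial epithelial cultures, 24 h post-dosing. Gain or loss of signal fitted bidirectionally relative to DMSO baseline; cytotoxicity checked in parallel cultures via SRB total protein stain.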

Read-out in assay [11]: Urokinase-type plasminogen activator receptor (uPAR), PLAUR (gene 5329)
Put plainly: BSK_BE3C_uPAR: BioMAP Diversity Plus: BE3C Assay for Urokinase-type plasminogen activator receptor (uPAR) Biomarker Activity (AID 2283039).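 As to outcome: uPAR protein level measured by ELISA on the cells; cells exposed to compound for one day before measurement.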 As to conditions: primary human bronchial epithelial cells; actives raise or lower the signal. The procedure, abridged:
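Steps: dose human primary bronchial epithelial cells, incubate 24 h, measure uPAR by ELISA, then fit gain- or loss-of-signal response bidirectionally relative to DMSO.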

Read-out in assay [12]: Interleukin-6 (IL6), IL6 (gene 3569)
The assay is described as follows: BSK_CASM3C_IL6: BioMAP Diversity Plus: CASM3C Assay for Interleukin-6 (IL6) Biomarker Activity for (AID 2283040). The conditions noted are these: primary human coronary artery smooth muscle cells; actives raise or lower the signal.

Read-out in assay [13]: Tissue plasminogen activator (tPA), PLAT (gene 5327)
The assay is described as follows: BSK_BE3C_tPA: BioMAP Diversity Plus: BE3C Assay for Tissue plasminogen activator (tPA) Biomarker Activity (AID 2283041).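 As to outcome: tPA level quantified by ELISA one day after compound addition.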 The conditions noted are these: primary human bronchial epithelial cells; actives raise or lower the signal. The method in brief:
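Gain- or loss-of-signal in tPA, measured by ELISA, derived by bidirectional fitting against DMSO. Cells: human primary bronchial epithelial; read at 24 h after chemical dosing.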

Read-out in assay [14]: Interleukin-8 (IL8), CXCL8 (gene 3576)
Put plainly: BSK_CASM3C_IL8: BioMAP Diversity Plus: CASM3C Assay for Interleukin-8 (IL8) Biomarker Activity (AID 2283042).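 Also: IL-8 protein level quantified by ELISA.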 The conditions noted are these: primary human coronary artery smooth muscle cells; actives raise or lower the signal.

Read-out in assay [15]: Human Leukocyte Antigen - DR isotype (HLADR), HLA-DRA (gene 3122)
The assay is described as follows: BSK_CASM3C_HLADR: BioMAP Diversity Plus: CASM3C Assay for Human Leukocyte Antigen - DR isotype (HLADR) Biomarker Activity (AID 2283043).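 Also: cell-surface HLA-DR protein level quantified by ELISA.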 The conditions noted are these: primary human coronary artery smooth muscle cells; actives raise or lower the signal.

Read-out in assay [16]: Macrophage colony-stimulating factor (MCSF), CSF1 (gene 1435)
The assay is described as follows: BSK_CASM3C_MCSF: BioMAP Diversity Plus: CASM3C Assay for Macrophage colony-stimulating factor (MCSF) Biomarker Activity (AID 2283044).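 Also: M-CSF protein amount quantified by ELISA after 24 h exposure.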 As to conditions: primary human coronary artery smooth muscle cells; actives raise or lower the signal.

Read-out in assay [17]: Low-density lipoprotein receptor (LDLR), LDLR (gene 3949)
The assay is described as follows: BSK_CASM3C_LDLR: BioMAP Diversity Plus: CASM3C Assay for Low-density lipoprotein receptor (LDLR) Biomarker Activity (AID 2283045).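 Also: LDLR protein level on the cell surface quantified by ELISA.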 The conditions noted are these: primary human coronary artery smooth muscle cells; actives raise or lower the signal.

Read-out in assay [18]: Monocyte Chemoattractant Protein-1 (MCP1), CCL2 (gene 6347)
The assay is described as follows: BSK_CASM3C_MCP1: BioMAP Diversity Plus: CASM3C Assay for Monocyte Chemoattractant Protein-1 (MCP1) Biomarker Activity (AID 2283046).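 Also: MCP-1 level quantified by ELISA 24 h after dosing.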 The conditions noted are these: primary human coronary artery smooth muscle cells; actives raise or lower the signal.

Read-out in assay [19]: Thrombomodulin, THBD (gene 7056)
The assay is described as follows: BSK_3C_Thrombomodulin: BioMAP Diversity Plus: 3C Assay for Thrombomodulin Biomarker Activity (AID 2283029). The conditions noted are these: primary human endothelial cells (HUVEC); actives raise or lower the signal. The method in brief:
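Endothelial cells from umbilical vein are dosed with test chemical and incubated 24 h. Thrombomodulin is then quantified by ELISA, with DMSO serving as negative control and activity baseline.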

Read-out in assay [20]: Vascular endothelial growth factor receptor 2 (Homo sapiens) (UniProt P35968)
The assay is described as follows: BSK_4H_VEGFRII: BioMAP Diversity Plus: 4H Assay for Vascular endothelial growth factor receptor 2 (VEGFR2) Biomarker Activity (AID 2283031). As to conditions: primary human endothelial cells (HUVEC); actives raise or lower the signal. The procedure, abridged:
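HUVEC (human primary), 4H system; 24 h post-dose; VEGFRII by ELISA; bidirectional curve fit vs DMSO baseline; gain or loss of signal scored.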

Active and inactive are the calls of the source. The calls were made as follows: active = hit-call score of the fitted dose curve at least 0.9, where 1 is the maximum; inactive = score below 0.9.

The term AC50 denotes the concentration at which the activity in the assay is half-maximal. With `CC(C)OC(=O)C(C)(C)Oc1ccc(C(=O)c2ccc(Cl)cc2)cc1`, the result in assay [1], in assay [2], in [3], in assay [4], in assay [6] and in assay [7] was inactive. The outcome in [8], in assay [9], in assay [10], in assay [11], in assay [12] and in [13] was inactive. Moreover, the result in assay [14], in assay [15], in [16] and in assay [18] was inactive. The values for the AC50 in assay [5] and in assay [17] were 17 µM (active) and 20 µM (active), respectively.
For the molecule `O=[Si]=O`, the result in [1], in assay [2], in assay [19], in assay [3], in [5] and in assay [6] was inactive. For the same molecule, the result in assay [7], in assay [8], in [9], in assay [10], in [11] and in assay [12] was inactive. For the same molecule, the outcome in assay [13], in [14], in [15], in assay [16], in assay [17] and in assay [18] was inactive.
For `Oc1ccc(O)cc1`, the outcome in assay [1], in assay [2], in assay [19], in assay [3], in [20] and in assay [6] was inactive. Moreover, the outcome in [7], in assay [8], in assay [9], in assay [11], in [12] and in assay [13] was inactive. The result in assay [14], in assay [17] and in assay [18] was inactive. Besides, the AC50 was 10.9 µM (active) in assay [5], 7.83 µM (active) in assay [10], 9.58 µM (active) in assay [15] and 15.1 µM (active) in [16].
With `CN(C)CCCN1c2ccccc2Sc2ccc(Cl)cc21`, the AC50 in [1] was 26 µM (active); in assay [2], 39 µM (active); in [3] it was 12.2 µM (active); in assay [5] it was 17.8 µM (active); in assay [6] it was 30.5 µM (active); in assay [7], 38.4 µM (active). The AC50 in assay [8] is 32.1 µM (active); in assay [9], 31.9 µM (active); in assay [10], 36.4 µM (active); in [11], 29.4 µM (active); in [13], 32.1 µM (active); in assay [15] it was 27.7 µM (active). Besides, the AC50 in [16] is 11.2 µM (active); in [17], 5.41 µM (active); in assay [18], 20 µM (active). Further, the outcome in assay [19], in assay [20], in assay [12] and in assay [14] was inactive.
Take `CCCC(=O)O`: the outcome in assay [1], in [2], in [19], in assay [3], in assay [20] and in assay [5] was inactive. The result in [6], in [7], in [8], in assay [9], in [10] and in [11] was inactive. The outcome in assay [12], in assay [13], in assay [14], in assay [15], in assay [16] and in assay [17] was inactive. Also, the result in assay [18] was inactive.
On to `CCCCC(CC)CO` (stereo unspecified), for which the result in [1], in assay [2], in assay [19], in [3], in assay [20] and in assay [5] was inactive. In addition, the result in [6], in assay [7], in [8], in assay [9], in [10] and in assay [11] was inactive. The outcome in assay [12], in assay [13], in assay [14], in assay [15], in assay [16] and in assay [17] was inactive. In assay [18], the outcome was inactive.
On to `NC=O`, for which the outcome in [1], in assay [2], in assay [19], in [3], in assay [20] and in assay [5] was inactive. Also, the outcome in [6], in [7], in assay [8], in assay [9], in assay [10] and in assay [11] was inactive. Besides, the outcome in assay [12], in [13], in [14], in assay [15], in [16] and in [17] was inactive. Also, the result in assay [18] was inactive.

The record behind these values is PubChem BioAssay (EPA / NIEHS).
